The results in this text go back to PubChem BioAssay AID651711 (Broad Institute, 2012).

Values joined by “and” are separate entries in the source; they are usually repeats but may differ in a detail not shown here. Equal entries are not always repeated. The campaign covered roughly 350,000 compounds. About 180 (0.051%) were called active.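 How the source made its calls: active means mean replicate inhibition above about 25%, with every replicate also reaching it (limit read from the data, passing the limit was not always enough); inconclusive means only one of those two criteria met; inactive means neither criterion met.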 The sample as a whole holds a higher share of actives than the screen did. The source holds several records for some structures; these can differ, active in one and inactive in another.

Protein disulfide-isomerase A6 (Homo sapiens), sequence (Q15084 whole entry, looked up): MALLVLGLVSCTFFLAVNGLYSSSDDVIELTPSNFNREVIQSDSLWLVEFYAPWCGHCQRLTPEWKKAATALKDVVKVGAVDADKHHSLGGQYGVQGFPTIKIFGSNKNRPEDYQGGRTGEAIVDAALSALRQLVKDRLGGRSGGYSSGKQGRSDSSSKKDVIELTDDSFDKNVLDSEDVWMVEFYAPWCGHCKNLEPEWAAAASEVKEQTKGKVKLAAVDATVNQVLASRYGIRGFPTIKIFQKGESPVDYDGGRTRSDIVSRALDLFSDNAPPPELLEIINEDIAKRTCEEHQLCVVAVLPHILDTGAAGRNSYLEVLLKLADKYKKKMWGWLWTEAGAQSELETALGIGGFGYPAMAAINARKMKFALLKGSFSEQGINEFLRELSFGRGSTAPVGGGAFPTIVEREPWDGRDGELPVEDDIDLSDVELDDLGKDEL

The test addresses Protein disulfide-isomerase A6 (Homo sapiens) (UniProt Q15084). Put plainly: inhibitors of ERp5-driven insulin aggregation, primary screen, biochemical, turbidity, absorbance 650 nm, single point (AID 651711). Conditions: 90 min, at 9.99 µM, stronger effect = higher value.
The term inhibition denotes the relative decrease from the control value, in per cent. Regarding `O=S(=O)(c1ccccc1)N1CC[C@@H]2[C@@H](CO)Nc3ccc(C#Cc4cccc(F)c4)cc3[C@@H]21`, the inhibition was -0.006% (inactive). Then `COc1ccc(S(=O)(=O)Nc2ccc3c(c2)C(=O)N([C@@H](C)CO)C[C@H](C)[C@H](CN(C)Cc2ccc(C(=O)O)cc2)O3)cc1`, with 4.86% (inactive). Regarding `O=C(c1ccncc1)N1C[C@H]2[C@@H](c3ccccc31)[C@H](CO)N2Cc1ccc(F)cc1`, the inhibition was -3.32% (inactive). Then `COc1ccc(NC(=O)N(C)C[C@@H]2OCc3ccccc3-c3c(n(C)c4ccccc34)C(=O)N([C@H](C)CO)C[C@H]2C)cc1`, with 1.51% (inactive). Then `CC(C)NC(=O)N(C)C[C@H]1OCCCC[C@@H](C)Oc2ccc(NS(C)(=O)=O)cc2C(=O)N([C@H](C)CO)C[C@H]1C`, with -1.99% (inactive); and `COCC(=O)N[C@@H]1C[C@@H]2O[C@@H](CO)CC[C@@H]2O[C@@H]1CCc1ccc(-c2ccccc2)cc1`, with -0.551% (inactive). The same measure for `O=C(NCC1CC1)[C@@H]1[C@@H](CO)[C@@H]2Cn3c(ccc(-c4ccncc4)c3=O)[C@@H]2N1Cc1cocn1`: 6.61% (inactive); for `COc1ccc(Br)cc1/C=N/Nc1ccc(S(=O)(=O)Nc2ccccc2C(=O)O)cc1[N+](=O)[O-]`: -6.38% (inactive); for `CO[C@@H](CN(C)C(=O)c1cnccn1)[C@@H](C)CN([C@@H](C)CO)S(=O)(=O)c1ccc(Cl)cc1`: 0.364% (inactive). For `COc1ccc(CN2C[C@@H](C)[C@H](OC)CN(C)C(=O)c3cc(NC(C)=O)ccc3OC[C@@H]2C)cc1`, the inhibition was 4.2% (inactive). Then `CN1C(=O)c2cc(NC(=O)c3cnccn3)ccc2OC[C@H]2O[C@@H](CC(=O)NCC3CCCCC3)CC[C@@H]21`, with -4.79% (inactive); and `O=C(CC1CC1)N1[C@@H](CO)[C@@H](c2ccccc2)C12CN(S(=O)(=O)c1ccccc1)C2`, with 7.09% (inactive); and `C[C@H](CO)N1C[C@H](C)[C@H](CN(C)Cc2ccc(Oc3ccccc3)cc2)Oc2c(NC(=O)CCCCCC(=O)Nc3ccccc3N)cccc2C1=O`, with 1.76% (inactive). Then `Cc1ccccc1C(=O)N[C@H](C(=O)N1CCC[C@H]1C(=O)NCc1ccccc1)C(C)C`, with 5.11% (inactive). Then `Cc1[nH]c2ccccc2c1CC(=O)Nc1ccc(Nc2cccnc2)c(-c2cccc(Cl)c2)c1`, with -5.11% (inactive); and `COc1ccccc1NC(=O)Nc1ccc2c(c1)OC[C@H](C)NC[C@H](C)[C@@H](OC)CN(C)C2=O`, with 7.16% (inactive); and `Cc1cccc(S(=O)(=O)N(C)C[C@H]2OCc3cnnn3CCCC(=O)N([C@@H](C)CO)C[C@H]2C)c1`, with -7.22% (inactive) and 27.4% (active).

Take `CCC(=O)N(C)C[C@H]1[C@H](c2ccc(-c3ccccc3F)cc2)[C@@H](CO)N1C(C)=O`: the inhibition is -0.23% (inactive). The same measure for `COc1ccc(-c2ccc([C@@H]3[C@@H](C#N)N(C(=O)C4CCCCC4)[C@H]3CO)cc2)cc1`: -2.17% (inactive); for `O=C(N[C@@H]1CC[C@H](CCn2cc(-c3ccccc3)nn2)O[C@H]1CO)c1cnccn1`: 19.2% (inactive); for `CC(=O)c1c(C)[nH]c(C(=O)COC(=O)c2cccs2)c1C`: 14.1% (inactive). The same measure for `CC(=O)N1[C@H](CO)[C@H](c2ccccc2)[C@H]1CN(C(=O)c1ccccc1F)C(C)C`: -2.13% (inactive). Then `COc1ccc(S(=O)(=O)Nc2ccc3c(c2)CC(=O)N([C@H](C)CO)C[C@@H](C)[C@@H](CN(C)C(=O)Nc2cccc4ccccc24)O3)cc1`, with 11.8% (inactive).

Take `Cn1cnc(S(=O)(=O)N2C[C@@H](O)COC[C@H]3O[C@@H](CC(=O)NCc4ccc(F)cc4)CC[C@@H]32)c1`: the inhibition is -0.766% (inactive). The same measure for `O=C(N[C@@H]1CC[C@@H](CCn2cc(-c3ccccn3)nn2)O[C@@H]1CO)c1ccccc1`: -2.15% (inactive). The same measure for `CNC[C@H]1Oc2ccc(NS(=O)(=O)c3cn(C)cn3)cc2C(=O)N([C@@H](C)CO)C[C@@H]1C`: -3.85% (inactive); for `Cc1cccc(-c2ccccc2[C@@H]2[C@H](C#N)N(c3ncc(-c4ccccc4)s3)[C@H]2CO)c1`: 5.5% (inactive). Then `COc1ccc(C#Cc2ccc([C@@H]3[C@@H](CO)N4C(=O)CN(C(=O)c5ccc(F)cc5)C[C@@H]34)cc2)cc1`, with 6.45% (inactive); and `COc1ccc(S(=O)(=O)Nc2ccc3c(c2)CC(=O)N([C@H](C)CO)C[C@H](C)[C@H](CN(C)C(=O)Nc2ccccc2)O3)cc1`, with 64.1% (active); and `Cc1ccc(S(=O)(=O)Nc2ccc3c(c2)C(=O)N([C@@H](C)CO)C[C@H](C)[C@H](CN(C)C(=O)Nc2ccc(C(F)(F)F)cc2)O3)cc1`, with -3.11% (inactive). On to `CCC(=O)N(C)C[C@@H]1Oc2cc(C#C[C@H](C)O)ccc2S(=O)(=O)N([C@@H](C)CO)C[C@H]1C`, for which the inhibition was -0.347% (inactive). Then `CCC(=O)Nc1ccc2c(c1)OC[C@H](C)N(C(=O)c1ccccc1F)C[C@@H](C)[C@H](OC)CN(C)C2=O`, with 12.1% (inactive); and `CCC(=O)N1C[C@@H](O)COC[C@H]2O[C@H](CC(=O)NCC3CCCCC3)CC[C@@H]21`, with -3.78% (inactive); and `CO[C@H]1CN(C)C(=O)c2ccc(NC(=O)CC(F)(F)F)cc2OC[C@H](C)N(C(=O)C2CC2)C[C@H]1C`, with 3.96% (inactive). As for `C[C@@H]1CN([C@@H](C)CO)C(=O)c2cc(NC(=O)CCCN(C)C)ccc2O[C@@H](C)CCCCO[C@@H]1CN(C)S(=O)(=O)c1ccc(Cl)cc1`, the inhibition is 0.282% (inactive). The same measure for `Cc1cccc(S(=O)(=O)N(C)C[C@@H]2OCc3cnnn3CCCC(=O)N([C@H](C)CO)C[C@@H]2C)c1`: -3.09% (inactive) and 0.225% (inactive) and -3.77% (inactive); for `CO[C@@H]1CN(C)C(=O)c2cc(NS(=O)(=O)CC(F)(F)F)ccc2OC[C@H](C)N(C)C[C@H]1C`: 1.29% (inactive); for `CO[C@@H]1CN(C)C(=O)c2ccc(NC(=O)NC(C)C)cc2OC[C@@H](C)N(Cc2ccc(-c3ccccn3)cc2)C[C@H]1C`: -3.96% (inactive). Take `CC(C)NC(=O)N[C@H]1CC[C@H](CC(=O)N2CCCCC2)O[C@@H]1CO`: the inhibition was 3.34% (inactive). The same measure for `O=C(c1cnccn1)N1CC2(C1)[C@H](c1ccccc1)[C@H](CO)N2C(=O)c1ccccc1`: 4.61% (inactive).
